Screens (PubChem BioAssay)
HCMV inh = qHTS Assay for inhibitors of the human cytomegalovirus (HCMV); HFF cells, HCMV-luciferase reporter, 72 h; active compounds read low; activity change, negative = inhibition, % at 57.5 µM; 4.5% of 410,000 active; AID 1259415, 2018; in the data active means activity change below about -60%; inconclusive means no clear call, values can overlap the other calls; inactive means above about -39%
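Steps: HFFs plated, 16 h 37C; compounds added; HCMV-luciferase added to MOI 1 PFU/cell; 72 h 37C; OneGlo reagent, 5 min room temperature; luminescence read, normalized to controls.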
HCV inh = qHTS Assay for Inhibitors of Hepatitis C Virus (HCV). Huh7.5.1 HCVcc-Cre infection, luciferase reporter, 44 h. Potency, µM (highest dose often 41.8 µM), hits mostly inhibitors. 3.4% of 340,000 active
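A cell-based infection assay in which seeded cells (1,000 per well) receive test compound after 4 h, are inoculated with HCVcc-Cre at approximately 0.5 moi, and are incubated 44 h before luminescence detection.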
Marburg entry inh = qHTS for inhibitors of binding or entry into cells for Marburg Virus; Marburg virus pseudotyped entry inhibition, cell reporter; Potency, µM (doses to about 37.8 µM), hits mostly inhibitors; 1.8% of 300,000 active; AID 540276, 2011; calls by dose curve; tested in HEK293 cells
Pf growth 96h = Primary qHTS for delayed death inhibitors of the malarial parasite plastid, 96 hour incubation; P. falciparum luciferase reporter growth, 96 h; Potency, µM (highest dose often 28.7 µM), most hits filed as inhibitors; 6.9% of 320,000 active
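Infected RBCs, 2% Hct / 0.05% parasitemia final; luciferase-reporter P. falciparum; cpd 96 h, 37 C, 5% CO2; luciferase detection reagent; luminescence.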
Pf growth 48h = Primary qHTS for delayed death inhibitors of the malarial parasite plastid, 48 hour incubation. P. falciparum luciferase growth in erythrocytes, 48 h. Potency, µM (top dose mostly 28.7 µM), hits mostly inhibitors. 5.9% of 310,000 active
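Parasite viability was followed by luminescence of a genomically integrated firefly luciferase. Cultures held 0.1% parasitemia at 2% hematocrit (final), incubated under 5% CO2 at 37 C.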
LASV entry inh = qHTS for Inhibitors of binding or entry into cells for Lassa Virus; Potency, µM (highest dose often 37.9 µM), hits mostly inhibitors; Lassa virus pseudotype entry inhibition, cell reporter; 1.2% of 300,000 active; calls by dose curve; tested in HEK293 cells; further: nearly all actives have a fitted effect of over 50% in size
Each line names hits and unclear results; the compound was inactive in the other large screens; ! = not active in a repeat. In the library only some 14% were active in any assay of this set; here they are far more common. Unless noted, the call rests on the fitted dose curve; in most records, active means well fitted inhibition curve with a large enough effect; inconclusive means small, poorly fitted or top-dose-only effect, or another doubt; inactive means no such curve, though single readings can be large or run the other way.

O=C(Nc1ccc2c(c1)CCC2)c1c(F)cccc1Cl	HCMV inh -60.6
N#CCC(=O)N/N=C/c1ccc(N2N=C(c3ccccc3)CC2c2ccccc2)cc1 (stereo not drawn)	HCV inh inconclusive, Pf growth 96h inconclusive, Pf growth 48h inconclusive
O=C(Nc1ccc(F)cc1F)C1CCN(c2ncnc3c2sc2cccc(F)c23)CC1	none (no result: Marburg entry inh, LASV entry inh)
O=C(CNc1cccc(S(=O)(=O)N2CCCC2)c1)Nc1ccc(C(F)(F)F)cc1	HCMV inh -69, HCV inh 10µM, Marburg entry inh inconclusive, Pf growth 96h 1.9µM, Pf growth 48h 4.1µM, LASV entry inh inconclusive
CC(C)(C)OC(=O)NCCCCCNC(=O)c1[nH]cnc1C(=O)Nc1ccon1	Pf growth 96h 5.2µM, Pf growth 48h inconclusive (no result: Marburg entry inh, LASV entry inh)
O=C(CN1CCSC1=NCc1ccccc1)c1ccc(Cl)cc1	HCV inh 13µM, Pf growth 96h inconclusive
CCOC(=O)C1=C(C)NC(C)=C(C(=O)OCC)C1C(=O)OCC(=O)NCCc1ccccc1	HCV inh inconclusive, Marburg entry inh inconclusive, LASV entry inh inconclusive (no result: Pf growth 96h, Pf growth 48h)
CC(=O)N/C(=C\c1ccccc1)C(=O)OCC(=O)c1c(N)n(CC(C)C)c(=O)n(C)c1=O	Pf growth 48h inconclusive
CC(=O)c1cccc(NC(=O)c2oc(=O)c3ccccc3c2-c2ccccc2)c1	none (no result: HCV inh, Marburg entry inh, Pf growth 96h, Pf growth 48h)
CC1(c2ccc(Cl)cc2)NC(=O)N(CC(=O)N2CCCC2)C1=O (stereo not drawn)	HCV inh 15.8µM
COc1ccccc1-n1c(SCC(=O)c2ccc(O)cc2O)nc2cc([N+](=O)[O-])ccc21	Marburg entry inh 2.2µM, Pf growth 96h inconclusive
CC(=O)Nc1ccc(NC(=O)c2cc(=O)c3ccccc3o2)cc1	HCMV inh -84.6!
COc1ccccc1CCNC(=O)c1ccc(OC)c(OC2CCN(C(C)C)CC2)c1	HCMV inh -62.2, Pf growth 48h inconclusive
COc1ccc(C2C(C(=O)NCc3ccccn3)CCC(=O)N2c2cc(OC)c(OC)c(OC)c2)cc1 (stereo not drawn)	Marburg entry inh inconclusive, Pf growth 96h 11.7µM
Cc1ccc(NS(=O)(=O)c2cc(-c3cc(C)no3)ccc2C(C)C)nc1	none (no result: Marburg entry inh, LASV entry inh)
O=c1[nH]c2cc3c(cc2cc1C(c1nnnn1Cc1ccccc1)N1CCN2CCCC2C1)OCCO3 (stereo not drawn)	Marburg entry inh inconclusive, Pf growth 96h 12µM, Pf growth 48h inconclusive
CCOc1cc(CNC(=O)Cn2c(=O)c3cccn3c3ccc(F)cc32)cc(OCC)c1OCC	none (no result: HCV inh, Marburg entry inh, Pf growth 96h, Pf growth 48h)
O=C(CCNS(=O)(=O)c1ccccc1C(F)(F)F)N1CCCCCCC1	Pf growth 48h inconclusive (no result: Marburg entry inh, LASV entry inh)
COc1ccc(C)cc1NC(=O)c1cc(S(=O)(=O)N2CCC(C)CC2)ccc1F	none (no result: HCV inh, Marburg entry inh, Pf growth 96h, Pf growth 48h)
O=C(COC(=O)CNC(=O)c1ccccc1)NCCNC(=O)COC(=O)CNC(=O)c1ccccc1	Marburg entry inh inconclusive, Pf growth 48h inconclusive
O=C(COc1ccc(Cl)cc1Cl)N(C1CCCCC1)C1CCS(=O)(=O)C1 (stereo not drawn)	Pf growth 96h 10µM, Pf growth 48h inconclusive
COc1ccc(OC)c(S(=O)(=O)N2CCC(C(=O)Nc3cc(C)ccc3C)CC2)c1	HCMV inh -93, Marburg entry inh inconclusive, Pf growth 96h 13µM, LASV entry inh inconclusive (no result: Pf growth 48h)
